Active and inactive are the calls of the source. Calls follow the shape of the dose curve; as a rule, active = well fitted activation curve with a large enough effect; inactive = flat fitted curve, though single readings scatter.
biological target: Pyruvate kinase PKM (Homo sapiens) (UniProt P14618); experiment: qHTS for Activators of Human Muscle Isoform Pyruvate Kinase: Extended Characterization Using A Lactate Dehydrogenase (LDH) Assay; settings: purified hPK-M2, LDH-coupled NADH fluorescence kinetic
Description: Human pyruvate kinase muscle 2 (hPK-M2)enzyme was supplied as a highly purified (>95% pure) preparation from Harvard Medical School and a secondary assay was used to evaluate compounds. This assay couples the formation of pyruvate from hPK-M2 using lactate dehydrogenase (LDH) and NADH. The depletion of NADH is followed in a fluorescent-based kinetic assay that follows the formation of pyruvate to lactate, as catalyzed LDH (described by Hannaert et al., 2002)1 Pyruvate kinase substrates, PEP and ADP, were present in the assay at 0.1 mM and 4 mM respectively. In this kinetic assay initial rates were determined by following the fluorescence of NADH depletion. NIH Chemical Genomics Center [NCGC] NIH Molecular Libraries Probe Centers Network [MLPCN] MLPCN Grant: MH085679 Assay Submitter (PI): Matthew G. Vander Heiden, Harvard Medical School
Three uL of substrate mix (final concentration, 50 mM Tris-Cl pH 8.0, 200 mM KCl, 15 mM MgCl2, 0.1 mM PEP, 4.0 mM ADP, and 0.2 mM NADH) was dispensed into black-solid 1536 well plates. 23 nL of compounds were delivered by a pin tool and 1 uL of enzyme mix (final concentrations, 10 nM hPK-M2 and 1 uM of LDH) was added. Plates were immediately placed in ViewLux (Perkin Elmer) and NADH fluorescence was determined at 30 second exposure intervals for between 3 and 6 minutes. Data were normalized to the uninhibited and EC100 activation using known activators such as fructose-bis-phosphate.

Pyruvate kinase PKM (Homo sapiens), sequence (P14618 whole entry, looked up, canonical isoform): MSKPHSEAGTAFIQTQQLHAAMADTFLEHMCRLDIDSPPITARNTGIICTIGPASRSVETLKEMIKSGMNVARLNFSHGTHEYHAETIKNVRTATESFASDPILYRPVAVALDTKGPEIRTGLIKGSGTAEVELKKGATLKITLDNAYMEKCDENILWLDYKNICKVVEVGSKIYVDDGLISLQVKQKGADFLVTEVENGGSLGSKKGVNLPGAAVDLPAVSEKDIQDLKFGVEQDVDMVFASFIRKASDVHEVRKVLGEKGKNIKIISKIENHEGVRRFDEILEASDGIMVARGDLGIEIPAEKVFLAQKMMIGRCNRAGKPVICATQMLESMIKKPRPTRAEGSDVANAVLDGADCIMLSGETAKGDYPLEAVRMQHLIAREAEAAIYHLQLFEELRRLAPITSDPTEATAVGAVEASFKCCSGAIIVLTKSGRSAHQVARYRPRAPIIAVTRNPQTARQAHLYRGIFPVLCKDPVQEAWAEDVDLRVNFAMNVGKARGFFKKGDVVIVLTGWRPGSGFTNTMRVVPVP

Potency, active:
Cc1cc2c(s1)c1cnn(Cc3ccc(F)cc3F)c(=O)c1n2C 224 nM, Cc1cc2c(s1)c1cnn(Cc3cc(F)ccc3F)c(=O)c1n2C 447 nM, COc1cccc(Cn2ncc3c4sc(S(C)=O)cc4n(C)c3c2=O)c1 (stereo not given) 146 nM, Cc1cc2c(s1)c1cnn(Cc3cc(F)c(F)cc3F)c(=O)c1n2C 398 nM, Cc1cc2c(s1)c1cnn(Cc3c(Cl)ccc(C)c3F)c(=O)c1n2C 562 nM
